A short description of test [1]: Caspase-3/7 induction in HepG2 cells by small molecules, qHTS assay (AID 1346978). Also: nearly all actives have a fitted effect of over 15% in size. An outline of the steps:
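Wild-type HepG2 cells (2,000/well) were settled 5 h at 37 C, 5% CO2, then exposed to compounds in DMSO for 17 h. Caspase-3/7 activity was read by luminescence 30 min after adding Caspase-Glo 3/7 reagent at room temperature.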
Background: qHTS replaces the single test concentration by a dilution series.

The nature of test [2]: Caspase-3/7 induction in CHO-K1 cells by small molecules, qHTS cell viability counter screen (AID 1346979). Also: nearly all actives have a fitted effect of over 35% in size. An outline of the steps: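 Wild-type CHO-K1 cells were seeded at 1,500 per well, rested 5hr at 37 C, then exposed to compounds in DMSO. After 16hr, CellTiter-Fluor reagent was added and fluorescence read 1hr later as the viability measure.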
A short description of test [3]: Caspase-3/7 induction in CHO-K1 cells by small molecules, qHTS assay (AID 1346980). Also: nearly all actives have a fitted effect of over 15% in size. An outline of the steps: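 Wild-type cells were seeded at 1,500 per well and settled 5 hr at 37 C, 5% CO2, then exposed to DMSO-dissolved compounds for 17 hr. Caspase-Glo 3/7 reagent was added, and luminescence was read after 30min at room temperature.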
A short description of test [4]: Caspase-3/7 induction in HepG2 cells by small molecules, qHTS cell viability counter screen (AID 1346981). Also: series mostly up to about 92 µM; nearly all actives have a fitted effect of over 30% in size. An outline of the steps:
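Steps: seed 2,000 HepG2 cells per well; incubate 5 hr at 37 C; pin-add compounds in DMSO; incubate 16 hr; add CellTiter-Fluor; after 1 hr at 37 C and 5% CO2, read fluorescence.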

The target of test [5] is Cytochrome P450 2D6 (Homo sapiens) (UniProt P10635). Put plainly: Cytochrome P450 Family 2 Subfamily D Member 6 (CYP2D6) small molecule antagonists: luciferase reporter qHTS assay (AID 1671196). Also: series mostly up to about 120 µM; nearly all actives have a fitted effect of over 50% in size. In outline: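 P450-Glo format: CYP2D6 converts a proluciferin substrate to luciferin in an NADPH-driven reaction lasting 1 h at room temperature. Light output, proportional to CYP2D6 activity, reflects interference by test chemicals.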
(A reporter such as luciferase makes a cellular process visible.)

Test [6] has as its target Cytochrome P450 2C19 (Homo sapiens) (UniProt P33261). Put plainly: Cytochrome P450 Family 2 Subfamily C Member 19 (CYP2C19) small molecule antagonists: luciferase reporter qHTS assay (AID 1671197). Also: nearly all actives have a fitted effect of over 65% in size. Also: potency is read from the fitted curve at half-maximal effect. An outline of the steps: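 Enzyme-substrate mix with proluciferin substrate (P450-Glo CYP2C19 system) preincubated with compounds 10 min at room temperature; NADPH regeneration solution added, 37C for 1 h; detection reagent stops reaction, luminescence read after 20 min. Ketoconazole positive control.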

Test [7] has as its target Nuclear receptor subfamily 1 group I member 2 (Homo sapiens) (UniProt O75469). Nature of the test: Human pregnane X receptor (PXR) small molecule agonists, qHTS assay (AID 1346982). Also: nearly all actives have a fitted effect of over 35% in size. Also: potency is read from the fitted curve at half-maximal effect. An outline of the steps:
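Agonist mode qHTS: PXR-Luc HepG2 cells plated 5 hr before DMSO-dissolved compounds were pinned in, cultured 24 hr at 37 C, 5% CO2; ONE-Glo luminescence readout.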

In test [8] the target is Cytochrome P450 2C9 (Homo sapiens) (UniProt P11712). Nature of the test: Cytochrome P450 Family 2 Subfamily C Member 9 (CYP2C9) small molecule antagonists: luciferase reporter qHTS assay (AID 1671198). Also: nearly all actives have a fitted effect of over 50% in size. Also: potency is read from the fitted curve at half-maximal effect. In outline:
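CYP2C9 activity was measured with a P450-Glo proluciferin substrate. Enzyme–substrate mix was held with compound for 10 min at room temperature, then NADPH regeneration solution was added for 1 h at 37C. Luciferin product was read as luminescence.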

For test [9], the target named is Cytochrome P450 1A2 (Homo sapiens) (UniProt P05177). Nature of the test: Cytochrome P450 Family 1 Subfamily A Member 2 (CYP1A2) small molecule antagonists: luciferase reporter qHTS assay (AID 1671199). Also: nearly all actives have a fitted effect of over 50% in size. Also: potency is read from the fitted curve at half-maximal effect. An outline of the steps:
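Inhibition of CYP1A2 conversion of proluciferin to luciferin, detected by luminescence. Reaction run 1 h at room temperature with NADPH regeneration after brief compound preincubation.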

Test [10] deals with Voltage-gated inwardly rectifying potassium channel KCNH2 (Homo sapiens) (UniProt Q12809). Nature of the test: Human Ether-a-go-go-Related Gene (hERG) channel small molecule antagonists: fluorescence cell-based qHTS assay (AID 1671200).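 Also: hERG-expressing U2OS cells given a thallium stimulus after FluxOR II dye loading; series mostly up to about 77 µM; nearly all actives have a fitted effect of over 50% in size.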 An outline of the steps: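 U2OS cells expressing the channel were plated at 1000 cells/well, incubated overnight at 37 C, then loaded with FluxOR II thallium-sensitive dye for 1 h at room temperature in the dark, with a further 10 min at room temperature before stimulation.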

Test [11] has as its target Cytochrome P450 3A4 (Homo sapiens) (UniProt P08684). Put plainly: Cytochrome P450 Family 3 Subfamily A Member 4 (CYP3A4) small molecule antagonists: luciferase reporter qHTS assay (AID 1671201). Also: nearly all actives have a fitted effect of over 50% in size. Also: potency is read from the fitted curve at half-maximal effect. In outline:
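P450-Glo CYP3A4 system with proluciferin substrate; compounds preincubated 10 min RT with enzyme-substrate mix, then NADPH regeneration added for 1 h RT. Detection reagent 20 min, luminescence read as relative luminescence units.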

Test [12] concerns the target Nuclear receptor subfamily 1 group I member 2 (Rattus norvegicus) (UniProt Q9R1A7). Nature of the test: Rat pregnane X receptor (rPXR) activation by small molecules, qHTS assay (AID 1346983). Also: nearly all actives have a fitted effect of over 20% in size. Also: potency is read from the fitted curve at half-maximal effect. The conditions noted are these: rPXR luciferase reporter cells, One-Glo luminescence, 24 h; max activation: active compounds read high. An outline of the steps:
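Cell-based rPXR luciferase reporter assay, 2,000 cells per well, rested 5hr at 37 C before compound addition in DMSO, then 24 hr at 37 C. One-Glo reagent was added and luminescence read after 30 min at room temperature.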

The target of test [13] is Nuclear receptor subfamily 1 group I member 2 (Homo sapiens) (UniProt O75469). Put plainly: CYP3A4 induction through human pregnane X receptor (PXR) by small molecules, qHTS assay (AID 1346984). Also: nearly all actives have a fitted effect of over 40% in size. In outline:
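Steps: seed DPX-2 cells, 5 hr at 37C; pin-transfer compounds; 24 hr at 37C; add Luciferin-IPA (3uM final), 3 hr at 37C; add One-Glo, 30 min RT; read luminescence.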

Test [14] has the same target. Put plainly: Human pregnane X receptor (PXR) activation by small molecules, qHTS assay (AID 1346985). Also: nearly all actives have a fitted effect of over 40% in size. Also: potency is read from the fitted curve at half-maximal effect. In outline:
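DPX-2 cells (HepG2 co-transfected with a PXR response element and a CYP3A4-promoter luciferase construct) were seeded at 2,000 per well, rested 5 hr at 37C, then exposed to DMSO-dissolved compounds for 24 hr. Activation was read as luciferase luminescence.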

The results in this text go back to PubChem BioAssay (Tox21).

The structures appear in SMILES notation. Where “and” joins values, the source holds several entries; their conditions need not be identical. Identical values can stand only once. Values without a mark were called inactive. Records with an inconclusive call do not appear. Calls of active or inactive are those of the source. Calls follow the shape of the dose curve; as a rule, active = well fitted curve in the direction sought with a large enough effect in the repeat runs; inconclusive = weak or mixed curves; inactive = no such curve, though single readings can be large; an effect the other way counts as inactive or inconclusive.
% is scaled to controls: 0 for no effect and ±100 for the full control effect.

Sequence of Cytochrome P450 3A4 (Homo sapiens) (P08684 whole entry, looked up): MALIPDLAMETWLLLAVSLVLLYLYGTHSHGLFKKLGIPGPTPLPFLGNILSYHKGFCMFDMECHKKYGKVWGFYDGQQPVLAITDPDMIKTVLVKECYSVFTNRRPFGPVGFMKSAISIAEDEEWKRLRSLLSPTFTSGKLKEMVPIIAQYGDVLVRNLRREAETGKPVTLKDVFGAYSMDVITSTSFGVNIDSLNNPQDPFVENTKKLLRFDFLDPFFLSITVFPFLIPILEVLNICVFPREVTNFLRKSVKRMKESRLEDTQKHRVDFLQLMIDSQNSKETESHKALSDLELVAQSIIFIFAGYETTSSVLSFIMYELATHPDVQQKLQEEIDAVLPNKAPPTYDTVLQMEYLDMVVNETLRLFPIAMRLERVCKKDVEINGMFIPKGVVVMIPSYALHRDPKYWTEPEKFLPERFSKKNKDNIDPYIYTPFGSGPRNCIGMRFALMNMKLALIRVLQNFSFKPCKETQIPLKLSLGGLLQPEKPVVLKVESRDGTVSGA
Sequence of Cytochrome P450 2C9 (Homo sapiens) (P11712 whole entry, looked up): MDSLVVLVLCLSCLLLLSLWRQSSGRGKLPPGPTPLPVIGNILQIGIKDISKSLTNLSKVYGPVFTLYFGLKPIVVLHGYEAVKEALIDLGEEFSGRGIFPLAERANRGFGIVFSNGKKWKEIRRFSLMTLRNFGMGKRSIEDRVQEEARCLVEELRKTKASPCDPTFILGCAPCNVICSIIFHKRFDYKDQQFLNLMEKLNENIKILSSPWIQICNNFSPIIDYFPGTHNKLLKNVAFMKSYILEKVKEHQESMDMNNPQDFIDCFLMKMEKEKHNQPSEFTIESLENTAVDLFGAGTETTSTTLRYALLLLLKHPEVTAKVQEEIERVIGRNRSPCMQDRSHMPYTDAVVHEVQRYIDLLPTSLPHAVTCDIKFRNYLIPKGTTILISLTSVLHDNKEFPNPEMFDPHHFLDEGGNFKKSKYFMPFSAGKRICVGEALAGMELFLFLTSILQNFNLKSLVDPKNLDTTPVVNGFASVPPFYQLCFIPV
Sequence of Cytochrome P450 2D6 (Homo sapiens) (P10635 whole entry, looked up): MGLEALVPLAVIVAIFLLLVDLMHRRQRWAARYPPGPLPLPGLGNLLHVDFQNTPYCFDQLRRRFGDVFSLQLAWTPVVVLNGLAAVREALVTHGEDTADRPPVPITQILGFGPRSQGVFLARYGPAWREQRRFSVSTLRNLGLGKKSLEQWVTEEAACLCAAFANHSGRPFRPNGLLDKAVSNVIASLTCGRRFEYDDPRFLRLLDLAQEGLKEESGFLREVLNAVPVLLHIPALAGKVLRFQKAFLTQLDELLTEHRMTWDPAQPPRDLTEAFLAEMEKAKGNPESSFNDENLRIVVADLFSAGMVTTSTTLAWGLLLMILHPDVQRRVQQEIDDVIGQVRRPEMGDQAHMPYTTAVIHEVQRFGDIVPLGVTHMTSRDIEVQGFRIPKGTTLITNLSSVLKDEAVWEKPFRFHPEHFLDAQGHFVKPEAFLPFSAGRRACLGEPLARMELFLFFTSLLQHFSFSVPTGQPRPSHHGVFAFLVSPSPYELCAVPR
Sequence of Nuclear receptor subfamily 1 group I member 2 (Homo sapiens) (O75469 whole entry, looked up): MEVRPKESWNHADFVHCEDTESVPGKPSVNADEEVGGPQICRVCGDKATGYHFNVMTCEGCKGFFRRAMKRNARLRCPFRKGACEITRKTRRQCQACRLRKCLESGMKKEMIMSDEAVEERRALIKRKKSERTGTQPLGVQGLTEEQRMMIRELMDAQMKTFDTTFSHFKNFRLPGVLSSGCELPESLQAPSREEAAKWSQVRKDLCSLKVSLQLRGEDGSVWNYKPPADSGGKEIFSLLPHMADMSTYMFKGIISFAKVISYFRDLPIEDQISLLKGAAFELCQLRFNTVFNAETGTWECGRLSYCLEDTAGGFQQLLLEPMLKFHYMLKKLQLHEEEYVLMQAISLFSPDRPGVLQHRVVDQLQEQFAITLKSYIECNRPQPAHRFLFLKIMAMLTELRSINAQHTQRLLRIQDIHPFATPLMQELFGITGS
Sequence of Nuclear receptor subfamily 1 group I member 2 (Rattus norvegicus) (Q9R1A7 whole entry, looked up): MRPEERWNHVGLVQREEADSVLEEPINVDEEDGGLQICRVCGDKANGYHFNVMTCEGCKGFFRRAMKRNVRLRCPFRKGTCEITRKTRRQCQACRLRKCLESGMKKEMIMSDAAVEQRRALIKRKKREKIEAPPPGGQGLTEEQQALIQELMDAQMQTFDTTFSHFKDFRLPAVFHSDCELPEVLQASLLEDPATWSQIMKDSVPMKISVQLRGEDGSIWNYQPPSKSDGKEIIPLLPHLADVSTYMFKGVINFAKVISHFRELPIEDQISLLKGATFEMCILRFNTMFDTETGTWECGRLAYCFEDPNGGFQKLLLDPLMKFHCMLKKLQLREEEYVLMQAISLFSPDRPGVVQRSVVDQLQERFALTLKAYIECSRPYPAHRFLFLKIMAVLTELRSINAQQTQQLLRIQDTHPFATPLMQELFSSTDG
Sequence of Cytochrome P450 2C19 (Homo sapiens) (P33261 whole entry, looked up): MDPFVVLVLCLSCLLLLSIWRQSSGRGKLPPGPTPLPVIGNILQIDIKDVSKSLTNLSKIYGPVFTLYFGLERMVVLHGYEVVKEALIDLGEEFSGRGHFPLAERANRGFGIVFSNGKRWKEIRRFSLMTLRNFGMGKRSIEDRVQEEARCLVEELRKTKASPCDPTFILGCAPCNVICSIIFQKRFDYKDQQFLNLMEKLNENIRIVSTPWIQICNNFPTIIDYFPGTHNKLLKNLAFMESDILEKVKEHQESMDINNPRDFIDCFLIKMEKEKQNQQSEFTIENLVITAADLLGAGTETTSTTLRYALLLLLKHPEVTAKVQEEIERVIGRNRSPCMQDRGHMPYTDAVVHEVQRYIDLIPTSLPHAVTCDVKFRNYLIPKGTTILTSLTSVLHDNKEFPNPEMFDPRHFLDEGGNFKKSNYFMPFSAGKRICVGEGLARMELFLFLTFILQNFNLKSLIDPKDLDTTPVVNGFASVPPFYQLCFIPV
Sequence of Voltage-gated inwardly rectifying potassium channel KCNH2 (Homo sapiens) (Q12809 whole entry, looked up): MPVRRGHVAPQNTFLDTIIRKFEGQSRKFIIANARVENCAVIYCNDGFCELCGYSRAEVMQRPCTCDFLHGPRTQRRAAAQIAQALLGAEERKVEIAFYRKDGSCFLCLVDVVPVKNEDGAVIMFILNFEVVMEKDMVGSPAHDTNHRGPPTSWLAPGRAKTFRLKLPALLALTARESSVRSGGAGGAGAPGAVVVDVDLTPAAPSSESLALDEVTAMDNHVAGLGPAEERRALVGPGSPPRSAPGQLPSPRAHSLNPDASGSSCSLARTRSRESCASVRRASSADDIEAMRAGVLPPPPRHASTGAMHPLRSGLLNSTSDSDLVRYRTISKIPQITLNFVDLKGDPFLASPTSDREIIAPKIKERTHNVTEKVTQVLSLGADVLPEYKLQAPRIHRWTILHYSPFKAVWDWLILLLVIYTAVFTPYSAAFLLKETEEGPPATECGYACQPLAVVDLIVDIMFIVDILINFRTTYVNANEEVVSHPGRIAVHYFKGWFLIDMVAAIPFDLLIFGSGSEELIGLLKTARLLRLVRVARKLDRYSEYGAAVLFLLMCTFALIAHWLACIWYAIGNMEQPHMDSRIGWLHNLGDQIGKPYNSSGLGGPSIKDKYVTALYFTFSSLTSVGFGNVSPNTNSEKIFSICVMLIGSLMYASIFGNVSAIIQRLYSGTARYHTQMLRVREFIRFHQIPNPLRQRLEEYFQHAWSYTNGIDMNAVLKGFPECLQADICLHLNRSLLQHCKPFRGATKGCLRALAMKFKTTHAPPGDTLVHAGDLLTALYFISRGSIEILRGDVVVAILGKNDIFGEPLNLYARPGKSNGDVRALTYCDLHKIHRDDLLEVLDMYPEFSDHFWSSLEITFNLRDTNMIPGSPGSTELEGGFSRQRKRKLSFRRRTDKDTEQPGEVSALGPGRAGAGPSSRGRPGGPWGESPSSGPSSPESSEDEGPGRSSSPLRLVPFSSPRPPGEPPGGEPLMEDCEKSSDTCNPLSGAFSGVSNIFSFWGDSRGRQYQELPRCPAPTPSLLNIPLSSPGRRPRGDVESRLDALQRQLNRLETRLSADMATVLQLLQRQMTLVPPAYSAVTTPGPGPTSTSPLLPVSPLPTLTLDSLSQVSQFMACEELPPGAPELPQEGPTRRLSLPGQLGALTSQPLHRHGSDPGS
Sequence of Cytochrome P450 1A2 (Homo sapiens) (P05177 whole entry, looked up): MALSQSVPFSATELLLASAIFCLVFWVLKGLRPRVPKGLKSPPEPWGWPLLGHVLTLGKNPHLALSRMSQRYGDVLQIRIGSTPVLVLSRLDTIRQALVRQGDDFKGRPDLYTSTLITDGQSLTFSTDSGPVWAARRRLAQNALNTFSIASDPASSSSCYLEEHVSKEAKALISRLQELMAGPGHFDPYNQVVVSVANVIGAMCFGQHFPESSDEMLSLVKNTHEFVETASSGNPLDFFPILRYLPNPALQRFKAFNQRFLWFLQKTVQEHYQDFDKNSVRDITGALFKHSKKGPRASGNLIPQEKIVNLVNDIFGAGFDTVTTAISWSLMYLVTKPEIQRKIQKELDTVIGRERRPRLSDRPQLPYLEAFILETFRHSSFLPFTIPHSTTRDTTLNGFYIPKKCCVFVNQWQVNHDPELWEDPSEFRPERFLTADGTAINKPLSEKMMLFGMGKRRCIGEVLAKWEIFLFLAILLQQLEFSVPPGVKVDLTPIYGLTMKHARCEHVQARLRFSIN

As for `O=C1CCCCCCCCCCCCCCO1`, the compound was called inactive in [1] and in test [3]. Besides, the Potency entry in test [2], in test [4], in test [5] and in test [6] was “inactive” in each case.
Take `O=Cc1cccc(Br)c1`: the outcome in test [1] and in [3] was inactive. Moreover, the Potency entry in test [2], in test [4], in [7] and in [10] was “inactive” each time. The Potency in [6] is 18.3 µM (active); in test [8], 40.9 µM (active); in test [9], 16.3 µM (active); in [11], 81.7 µM (active).
Regarding `O=C(O)CNC(=O)c1ccccc1`, the compound was classed as inactive in [1] and in test [3]. The Potency entry in [2], in test [4], in test [13], in test [14], in test [5] and in test [6] was “inactive” throughout. The Potency entry in test [8], in [9], in [10] and in test [11] was “inactive” each time. In addition, the max activation in [12] was -5.13%.
As to `CN1CCC(=C2c3ccccc3CCc3cccnc32)CC1`, the outcome in [1] and in [3] was inactive. Moreover, the Potency result in test [2], in test [4], in test [7] and in [10] was “inactive” in each case.
As to `CCCc1ncc(C[n+]2ccccc2C)c(N)n1`, the call in test [1] and in [3] was inactive. For the same compound, the Potency entry in [2], in test [4], in test [5], in test [6], in test [8] and in test [9] was “inactive” each time. Also, the Potency result in test [10] and in [11] was “inactive” in each case. Besides, the max activation in [12] is -3.34%.
With `CN(C)[C@@H]1C(=O)C(C(=O)NCN2CCCC2)=C(O)[C@@]2(O)C(=O)C3=C(O)c4c(O)cccc4[C@@](C)(O)C3C[C@@H]12` (stereo partly drawn), the compound was called inactive in test [1] and in test [3]. Moreover, the Potency entry in test [2], in test [4], in test [13], in test [14], in test [8] and in test [10] was “inactive” throughout. Besides, the Potency entry in [11] was “inactive”. In addition, the max activation in [12] was 1.07% and -3.86%. The Potency in [9] was 17.4 µM (active).
For `CCCC(=O)O[C@]1(C(=O)CC)CC[C@H]2[C@@H]3CCC4=CC(=O)CC[C@]4(C)[C@H]3[C@@H](O)C[C@@]21C`, the compound was classed as inactive in test [1] and in test [3]. For the same compound, the Potency result in test [2], in [4] and in test [9] was “inactive” throughout. The Potency was 3.76 µM (active) in test [7] and 15.5 µM (active) in test [8].
With `[K+]`, the compound was called inactive in [1] and in test [3]. For the same compound, the Potency entry in test [2], in test [4], in test [5], in test [6], in [8] and in test [9] was “inactive” each time. The Potency result in test [10] and in [11] was “inactive” in each case.
Regarding `C=CC(=O)OCCCl`, the call in test [1] and in test [3] was inactive. Also, the Potency result in [2], in test [4], in [7], in test [8], in test [10] and in test [11] was “inactive” throughout. The Potency is 81.5 µM (active) in test [6] and 40.8 µM (active) in test [9].
For the compound `CO[C@@]1(NC(=O)CSC[C@@H](N)C(=O)O)C(=O)N2C(C(=O)O)=C(CSc3nnnn3C)CS[C@@H]21`, the result in [1] and in [3] was inactive. Further, the Potency result in test [2], in [4], in test [7], in [6], in [8] and in [9] was “inactive” throughout. Also, the Potency entry in test [11] is “inactive”.
For the compound `c1ccc2sc(SN3CCOCC3)nc2c1`, the call in test [1] and in test [3] was inactive. The Potency result in test [2], in [4], in [13] and in test [10] was “inactive” each time. In addition, the Potency in test [12] was 28.2 µM (active); in [14], 10 µM (active); in test [6], 17.4 µM (active); in test [8], 17.4 µM (active).
